These results are taken from PubChem BioAssay (NCI).

The panel holds about 83,000 compounds, 20% with a hit somewhere; the sample as a whole holds those more often.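 Cells were grown in 96-well plates and exposed to the test compound at a single concentration for 48 hours; results are reported as percent growth, with values below 10 considered active.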 Unmarked numbers belong to inactive results. Active and inactive are the calls of the source.

This experiment relates to TK-10 renal. Briefly: NCI-60 one-dose screen, 48 h (100 = growth as untreated, 0 = no growth, -100 = all killed). The conditions noted are these: 10 µM unless noted.
Take `O=C1OC(Cc2ccccc2)C1c1ccccc1` (centres undefined): the growth is 89.4%.
On to `O=C1Nc2cc(-c3ccc(NC(=O)c4ccccc4)cc3)ccc2/C1=C/c1ccc[nH]1`, for which the growth was 113%.
To `O=C(N/N=C/c1cc2ccccc2n2nnnc12)Nc1ccccc1` belongs 101%; to `O=C1c2ccc3c4c(ccc(c24)C(=O)N1CCCNCc1ccccc1)C(=O)N(CCCNCc1ccccc1)C3=O`, -84.2% (active); to `C=C1C(=O)O[C@H]2[C@H]1CC/C(COC(=O)NCCc1c[nH]c3ccc(OC)cc13)=C\CC[C@@]1(C)O[C@@H]21`, -13.1% (active).
To `CCOc1ccc(Nc2nc(-c3ccc4c(c3)NC(=O)CO4)cs2)cc1` belongs 85.5%.
As for `COc1ccc(C(=O)c2cc(C)c(OC)c(C)c2)c(OC)c1OC(=O)C(Cl)Cl`, the figure is 50.9%.
`CN(C)c1ccc(Nc2c3ccccc3nc3cc(NC(=O)CCN4CCCC4)ccc23)cc1`: the growth is -12.7% (active).
As for `Cc1nc(N)nc(N[C@@H](C)c2nc3cccc(NCc4ccc(C(=O)NO)cc4)c3c(=O)n2-c2ccccc2)n1`, the figure is 80.3%; as for `COc1ccc(C/C(=C(\C)c2ccc(OCCN3CCCC3)cc2)c2ccc(OCCN3CCCC3)cc2)cc1`, 87.3%.
As for `NC(=NCCCOc1ccc(F)cc1)Nc1ccc(Cl)cc1`, the figure is 64%.
As for `CCCOC(=O)N[C@H]1CCc2c(Cl)c(OC)c(OC)c(OC)c2-c2ccc(SC)c(=O)cc21`, the figure is 49.3%.
Take `N#Cc1c(NC(=O)NCc2ccccc2)sc2c1CCCC2`: the growth is 49.1%.
As for `NCCCCCCNc1cc(-c2cccc(OC(F)(F)F)c2)nc2ccc(N3CCCC3)cc12`, the figure is -44.4% (active).
